Bioassay records (PubChem)
HSF1 activator: increases HSF-1 driven luciferase reporter signal | NIH3T3-HGL HSF-1 luciferase reporter, MG132, 8 h; 100% = twice DMSO control signal | 1.7% of 300,000 active | activation, % at 9 µM | AID 504408;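 active = mean replicate activation of at least 50% with a set share of replicates each reaching 50%; inconclusive = only one of those two conditions met; inactive = mean below 50% and too few replicates reaching it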
HSF1 inh: HSF1 inhibition; NIH3T3-HGL HSE-luciferase, MG132-induced, luminescence 8 h; stronger effect = lower value; activity change, negative = inhibition, % at 7.5 µM (by protocol); 0.77% of 300,000 active;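 active = more than half of replicate wells show activity change below -50%, luminescence cut by over half; inconclusive = some wells, but at most half, below -50%; inactive = no replicate well below -50%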;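 also: luciferase reports HSF-1 transcriptional activity via heat shock element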
Wnt act: Wnt/beta-catenin pathway activation | Wnt/beta-catenin reporter cell assay, activator, plate reader | activation, % at 9.35 µM | 1.2% of 300,000 active | AID 743398; in the data active = activation above about 30%, passing the limit was not always enough; inconclusive = no clear call, values can overlap the other calls
MITF act: MITF TRPM1 promoter activation in melanoma cells; SK-MEL-5 TRPM1-promoter luciferase, 24 h; % of positive control, neutral wells = 0; activation, % at 12.5 µM; 0.75% of 300,000 active; AID 588334;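 active = mean activation of at least 80% with every replicate also reaching 80%; inconclusive = mean reaches 80% but some replicate falls short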
esBAF inh: SWI/SNF esBAF complex inhibition. mouse ES cells, Bmi1-luciferase knock-in reporter, 24 h; 100% = twice the neutral-well signal. reporter increase, % at 12.5 µM. 2% of 350,000 active. AID 602393; in the data active = activation above about 40%; inconclusive = no clear call, values can overlap the other calls;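 also: a rise in the Bmi1 reporter signal indicates esBAF inhibition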
Of the large screens only hits and unclear results are named; the others gave an inactive call. Only some compounds are listed: those with a hit (about 3.9% of all), similar ones and a draw of the others.

C/C(=N\Nc1ccccn1)c1ccc2c(c1)OCO2	esBAF inh 61.3
CS(=O)(=O)N1N=C(c2ccc(Br)cc2)CC1c1cccs1 (centres undefined)	HSF1 activator 52.3, esBAF inh 77.1 (no result: Wnt act)
CC(C)(C)c1ccc(C(=O)N2CCCC2)s1	esBAF inh 47
COCCn1c(SCC(=O)NCC2CCCO2)nc2c(c1=O)SCC2 (centres undefined)	none
COc1ccc(CN2CCN(S(=O)(=O)c3ccccc3)CC2)cc1Br	HSF1 inh -61 (no result: Wnt act, MITF act)
CN(C)C(=O)C[C@@H]1CC[C@H]2[C@@H](COC[C@H](O)CN2C(=O)C2CC2)O1	none (no result: HSF1 activator, HSF1 inh, Wnt act, MITF act)
Cc1ccsc1/C=C1\CCC(C2CCCC2)C1=O (centres undefined)	Wnt act 46.6
COc1ccc(C(=O)O/N=C(\N)c2ccc(OC)c(OC)c2)cc1	HSF1 activator 66, MITF act 102
Cc1cc(/C=c2\sc3nc4ccccc4n3c2=O)c(C)n1-c1ccc(C(=O)O)cc1	none (no result: esBAF inh)
COc1cccc(NC(=O)N[C@@H]2C=C[C@H](CC(=O)NCc3ccccn3)O[C@@H]2CO)c1	none (no result: HSF1 activator, HSF1 inh, Wnt act, MITF act)
Oc1ccc(/C=N/Nc2cccc3cccnc23)c(O)c1	HSF1 activator 85, esBAF inh 79 (no result: Wnt act)
Cc1nc(NC(=O)c2oc3ccccc3c2C)sc1C(=O)N(C)C	esBAF inh 62
COc1ccccc1CNC(=O)C[C@@H]1CC[C@H]2[C@@H](COC[C@H](O)CN2C(=O)Nc2ccccc2)O1	none (no result: HSF1 activator, HSF1 inh, Wnt act, MITF act)
CCCCc1nnc(NC(=O)c2oc3ccccc3c2C)s1	esBAF inh 63
C[C@@H]1CN([C@H](C)CO)C(=O)c2cc(C#C[C@@H](C)O)cnc2O[C@@H]1CN(C)C(=O)Cc1ccncc1	none (no result: HSF1 activator, HSF1 inh, Wnt act, MITF act)
Cc1ccc(O)c(-c2cc(C(=O)Nc3cccnc3)[nH]n2)c1	Wnt act 60.4, MITF act 214.6, esBAF inh 87.3
COc1ccc(NC(=O)C2CCCO2)cc1 (centres undefined)	none (no result: MITF act)
O=C(Nc1ccc(F)c(Cl)c1)c1ccc2c(c1)OCO2	esBAF inh 55 (no result: MITF act)
O=C(Cn1ncc(Cl)c(Cl)c1=O)N1CCN(S(=O)(=O)c2ccc3ccccc3c2)CC1	HSF1 activator 76
CCOc1ccc(C2C3=C(CCCC3=O)Nc3ccc4ncccc4c32)cc1 (centres undefined)	HSF1 activator 68
C[C@@H]1CCCCO[C@@H](CN(C)Cc2ccccc2)[C@H](C)CN([C@@H](C)CO)C(=O)c2cc(N(C)C)ccc2O1	none (no result: HSF1 activator, HSF1 inh, Wnt act, MITF act)
COC(=O)CCc1nc2c(C#N)c(-c3ccc(Cl)cc3)ccn2n1	none
N#C/C(=N\Nc1ccccc1F)C(=N)N1CCCCC1	MITF act 85 (no result: esBAF inh)
Oc1ccc(Cl)cc1-c1cc(-c2ccco2)[nH]n1	HSF1 activator 140
Cc1ccc(S(=O)(=O)N(C)C[C@H]2Oc3ccc(NC(=O)CCC(F)(F)F)cc3CC(=O)N([C@H](C)CO)C[C@H]2C)cc1	none (no result: HSF1 activator, HSF1 inh, Wnt act, MITF act)
COc1cc(C(=O)Nc2ccc3c(c2)OCCO3)ccc1OC(C)C	esBAF inh inconclusive (no result: Wnt act)
Cc1cccc2c1OCC/C2=N\NC(=O)COc1ccccc1Cl	MITF act 95, esBAF inh 70 (no result: Wnt act)
O=C(C[C@H]1C[C@@H]2c3cc(NC(=O)c4ccc5c(c4)OCO5)ccc3O[C@@H]2[C@H](CO)O1)NCC(F)(F)F	none (no result: HSF1 activator, HSF1 inh, Wnt act, MITF act)
Cc1ccccc1-c1cnc2c(c1)C(=O)N([C@@H](C)CO)C[C@@H](C)[C@@H](CN(C)C(=O)CC1CC1)O2	none (no result: HSF1 activator, HSF1 inh, Wnt act, MITF act)
C[C@@H]1CN([C@@H](C)CO)S(=O)(=O)c2ccc(C3=CCCC3)cc2O[C@H]1CN(C)Cc1cccnc1	none (no result: HSF1 activator, HSF1 inh, Wnt act, MITF act)
O=C(Nc1ccc2c(c1)OCCO2)c1ccc(CN2CCOCC2)cc1	esBAF inh 56 (no result: Wnt act)
Cn1cnnc1SCC(=O)Nc1ccc2nc(SCc3ccccc3F)sc2c1	MITF act 106.0, esBAF inh 64.3
Cc1ccc(O)c(-c2cc(-c3ccc(F)cc3)no2)c1	Wnt act 43.7
Cc1cccc(Nc2nnc(SCC(=O)Nc3cccc(S(=O)(=O)N4CCCCC4)c3)s2)c1	HSF1 activator 58 (no result: Wnt act, esBAF inh)
Nc1ccccc1-n1cccc1	Wnt act 62 (no result: MITF act, esBAF inh)
COc1ccc(-c2nnc(Nc3ccc(CC(N)=O)cc3)c3ccccc23)cc1	HSF1 activator 57 (no result: Wnt act, esBAF inh)
O=C1ON=C(c2ccccc2)/C1=C\c1ccco1	none (no result: MITF act)
COC(=O)c1c(NC(=O)c2ccco2)sc(C)c1C	none
COc1ccc(-c2cc(C(=O)NN)[nH]n2)cc1	none (no result: esBAF inh)
CO[C@H]1CN(C)C(=O)c2cc(NS(C)(=O)=O)ccc2OC[C@H](C)N(C(=O)CC2CC2)C[C@@H]1C	none (no result: HSF1 activator, HSF1 inh, Wnt act, MITF act)
COc1ccccc1-c1cnc2c(c1)C(=O)N([C@@H](C)CO)C[C@H](C)[C@@H](CN(C)CC1CCOCC1)O2	none (no result: HSF1 activator, HSF1 inh, Wnt act, MITF act)
CCN1CCN(c2nc(Nc3ccccc3F)nc(N)c2[N+](=O)[O-])CC1	none (no result: MITF act)
COc1cc(C(=O)N=c2sc3ccccc3n2C)cc(OC)c1OC	none (no result: esBAF inh)
Cc1oc(-c2cccc(Cl)c2)nc1CS(=O)(=O)CC(=O)NC1CC1	HSF1 activator 57
COc1ccc2nc(Nc3nc(CSc4ccc(C)cc4)cc(=O)[nH]3)nc(C)c2c1	esBAF inh 29
Cc1ccc(/C=C/C(=O)Nc2ncc(C)s2)o1	MITF act 100.6 (no result: esBAF inh)
Cc1ccc(C)c(Nc2nc(-c3cccnc3)cs2)c1	none
O=C(NCC(=O)N(c1ccc(F)cc1)C(C(=O)NC1CCCC1)c1ccncc1)c1ccco1 (centres undefined)	none
O=C(NC1CC1)c1sc2ccccc2c1Cl	esBAF inh 47
O=C(Nc1ccc(N2CCCCC2)cc1)c1ccc([N+](=O)[O-])o1	HSF1 activator 91
Clc1c(-c2ccccc2)nnn1-c1ccccc1	HSF1 activator 75.4 (no result: esBAF inh)
Cc1ccc(Nc2nnc(SCC(=O)Nc3ccc(S(=O)(=O)N4CCOCC4)cc3)s2)cc1	HSF1 activator 72
CCCNC(=O)N1[C@@H](C#N)[C@H](c2ccc(-c3cccc(OC)c3)cc2)[C@@H]1CO	none (no result: HSF1 activator, HSF1 inh, Wnt act, MITF act)
C=CCN=C1S/C(=C\c2ccc(N(C)C)cc2)C(=O)N1CC=C	Wnt act 37, MITF act 99 (no result: esBAF inh)
NC(=O)c1c(NC(=O)c2cccnc2)sc2c1CCCC2	none (no result: esBAF inh)
COc1ccc(O)c(/C=N/NC(=O)c2cccc(N3CCCC3=O)c2)c1	none
CCC(C)N(C(=O)C(F)(F)F)C(C(=O)NC1CCCCC1)c1ccncc1 (centres undefined)	HSF1 inh -52 (no result: MITF act)
COCc1nc(-c2ccc(-c3ccccc3)nc2OC)no1	Wnt act 48.7, esBAF inh 66.4 (no result: MITF act)
CCCc1cc(C(N)=O)c(NC(=O)c2ccco2)s1	Wnt act 40.7 (no result: MITF act)
COc1ccc(N=C2C(=Nc3ccc(OC)cc3)N(c3ccc(OC)cc3)C(=S)N2C(=O)c2ccc(OC)cc2)cc1	HSF1 activator 65 (no result: Wnt act, MITF act)
CC(=O)c1ccc(OCc2cc(C(=O)N(C)C(C)c3nccs3)no2)cc1 (centres undefined)	HSF1 activator 85, esBAF inh 54
Cc1noc2ncnc(Sc3ccc(Br)cc3)c12	HSF1 activator 153
